From PubChem
KKLEB tox: cytotoxicity in KKLEB CF airway cells, primary screen, cytotoxicity control for CF NF-kB inhibitor project, cell-based, uHTS, fluorescence assay plates. KKLEB CF airway cells viability, ATPlite luminescence, overnight; stronger effect = lower value; cells stimulated with P. aeruginosa culture filtrate. AID 602141, 2011. hit rate 0.36% among 360,000. activity change (cytotoxicity), % at 5 µM;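 active = corrected activity change at or below -50% at 5 µM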
LGR2 inh: inhibitors of bursicon-induced LGR2 CRE-luciferase signal, primary screen, cell-based, HEK293, CRE-luciferase reporter, bursicon stimulation; Drosophila bursicon receptor LGR2 (rickets); bursicon-stimulated, 4 h; inhibition, % at 9.99 µM; hit rate 0.35% among 380,000; AID 720647, 2013;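 active = drop in luminescence signal, shown as inhibition above about 50% in the replicate tests, limit read from the data, passing the limit was not always enough; inconclusive = probably only some replicates passing the limit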;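 also: agonist challenge used bursicon conditioned medium at about half maximal strength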
TWEAK-Fn14 inh: inhibitors of TWEAK-Fn14 signaling, primary screen, luciferase reporter cells, uHTS; AID 1159606, 2016; hit rate 2% among 360,000; inhibition, % at 10 µM; TWEAK-stimulated Fn14 reporter cells, luciferase luminescence, 8 h; in the data active = inhibition above about 50%
HIF-2a inh: HIF-2a reporter inhibitors, primary screen, luminescence, 786-0 RCC cells; AID 624352, 2012; hit rate 0.72% among 360,000; 786-0 RCC cells HIF-2a reporter, luciferase luminescence, overnight; inhibition, % at 18.8 µM;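 active = inhibition of the luminescence signal of 40% or more relative to plate controls, in a single-dose primary screen at 18.75 µM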
hiPSC survival: enhancers of single-cell hiPSC survival, primary screen, ATPlite luminescence; 100% = ROCK inhibitor wells, 0% = DMSO; survival enhancement, % at 20 µM; hit rate 0.044% among 360,000; AID 602274, 2012; in the data active = survival enhancement above about 18%;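 also: cells exposed to compounds for 16 hours before the ATP read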
CF NFkB inh: inhibitors of PAF-induced NF-kB signaling, primary screen, cell-based, GFP fluorescence, uHTS | KKLEB NF-kB-GFP reporter, GFP fluorescence overnight | inhibition, % at 5 µM | hit rate 0.86% among 360,000;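 active = at least 50% inhibition at 5 µM, scaled per plate between neutral and stimulator controls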;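 also: PAF is a Pseudomonas aeruginosa culture filtrate used as stimulus; plate controls were PAF-stimulated DMSO wells for no effect and unstimulated DMSO wells for full effect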
Starred values were filed as active, the others as inactive; ? = inconclusive; . = no result shown. Rows were chosen to be rich in hits. Some 2.3% of all compounds tested hit in one or more screens of this group.

SMILES | KKLEB tox | LGR2 inh | TWEAK-Fn14 inh | HIF-2a inh | hiPSC survival | CF NFkB inh
CCCCSC(=S)NC1CCS(=O)(=O)C1 (stereo not drawn) | -11 | 25 | 57* | 32 | -3 | 40
Oc1c(C(Nc2nccs2)c2ccc(C(F)(F)F)cc2)ccc2cccnc12 (stereo not drawn) | 2 | 21 | 9 | 87* | 0 | 16
COc1ccc(NC(=O)N(C)C[C@@H]2OCCCC[C@H](C)Oc3ccc(NS(=O)(=O)c4ccccc4)cc3C(=O)N([C@H](C)CO)C[C@H]2C)cc1 | . | 5 | . | . | . | .
Cc1cc(Br)ccc1NC(=O)CNC(=O)Cn1ncc(Cl)c(Cl)c1=O | -51* | 74* | 60* | 8 | -2 | 91*
CN1N=C(c2ccc(F)c(F)c2)CSC1=NCc1ccccc1 | 11 | 13 | -1 | 2 | 0 | 17
CCN(CC)C(=O)c1ccc(-c2cccs2)s1 | 0 | . | -34 | -272 | -1 | 15
Cc1cc(NCCCn2ccnc2)n2ncc(-c3ccc(Cl)cc3)c2n1 | -55* | . | 68* | -162 | -6 | 55*
COc1ccc(NC(=O)Nc2cccc3c2O[C@@H](CN(C)C(=O)Nc2ccc(C(F)(F)F)cc2)[C@@H](C)CN([C@H](C)CO)C3=O)cc1 | . | 0 | . | . | . | .
Brc1ccc(-c2nc(-c3ccccn3)no2)o1 | -1 | 75* | 91* | 14 | -3 | -14
C[C@H](CO)N1C[C@H](C)[C@@H](CN(C)C(=O)Nc2cccc3ccccc23)Oc2ccc(NC(=O)Nc3ccc4c(c3)OCO4)cc2C1=O | . | 14 | . | . | . | .
O=C(CCCc1ccccn1)c1ccccc1 | -23 | 44 | 84* | -48 | -3 | 15
Cc1ccccc1S(=O)(=O)N1CC[C@@H]2[C@H]1c1cc(-c3ccc(C#N)cc3)ccc1N[C@@H]2CO | . | -5 | . | . | . | .
C[C@@H]1CN([C@H](C)CO)C(=O)Cc2cc(NC(=O)NC3CCCCC3)ccc2O[C@H]1CN(C)Cc1ccc(-c2ccccc2)cc1 | . | 26 | . | . | . | .
CCc1cccc(CC)c1NC(=O)CSc1nc2ccc(N3C(=O)C4C5C=CC(C5)C4C3=O)cc2s1 (stereo not drawn) | 3 | . | 14 | 13 | -3 | -14
C[C@@H]1CN([C@H](C)CO)C(=O)c2cc(C#CC3CC3)cnc2O[C@H]1CN(C)C(=O)c1ccncc1 | . | 10 | . | . | . | .
COc1ccc(-c2nn(-c3ccccc3)cc2/C=N/NC(=O)c2cccc(S(=O)(=O)Nc3ccccc3Cl)c2)cc1 | -16 | 0 | 56* | -86 | -1 | -12
Nc1ccc(-c2nc3ccc(-c4nc5ccccc5o4)cc3[nH]2)cc1 | -76* | . | 31 | -275 | -3 | 37
C[C@@H]1CCCCO[C@@H](CN(C)S(C)(=O)=O)[C@H](C)CN([C@H](C)CO)C(=O)c2cc(NS(=O)(=O)c3ccccc3)ccc2O1 | . | -9 | . | . | . | .
C[C@H]1CN([C@@H](C)CO)C(=O)Cc2cc(NC(=O)Nc3ccccc3)ccc2O[C@@H]1CN(C)Cc1ccc(C(=O)O)cc1 | . | -16 | . | . | . | .
COc1cccc(NC(=O)N(C)C[C@H]2Oc3cc(C#Cc4ccncc4)ccc3S(=O)(=O)N([C@H](C)CO)C[C@@H]2C)c1 | . | 14 | . | . | . | .
O=C(O)c1cc(/C=C/c2ccc(N3CCOCC3)c([N+](=O)[O-])c2)nc2ccccc12 | 8 | -4 | -7 | -68 | -1 | -15
Cc1nc(/C=C/c2ccccc2)[nH]c(=O)c1-c1ccccc1 | -7 | -18 | 64* | -215 | 0 | 8
Cc1nn(-c2ccccc2)c(Cl)c1C(=O)NCC(=O)O | 2 | . | 15 | 10 | 8 | -2
COc1ccc(C(=O)Nc2nnc(SCC(=O)Nc3ccc(NC(C)=O)cc3)s2)c(OC)c1 | -23 | 12 | 11 | -205 | 0 | 16
O=C(N/N=C\c1cn(-c2ccccc2)nc1-c1ccccc1)c1ccc(Br)o1 | -3 | . | 55* | -85 | 0 | -4
SMILES | KKLEB tox | LGR2 inh | TWEAK-Fn14 inh | HIF-2a inh | hiPSC survival | CF NFkB inh
CC1=C(Nc2ccc(C(=O)O)cc2)C(=O)c2ccccc2C1=O | 10 | -32 | 3 | -12 | 0 | 33
CC1(C)CC1C(=O)Nc1ccc([N+](=O)[O-])cc1Br (stereo not drawn) | -4 | -5 | 4 | -13 | -3 | 9
COc1ccc(C(C(=O)NC2CCCC2)N(C(=O)c2snc(C(N)=O)c2N)c2ccccc2OC)cc1OC (stereo not drawn) | 4 | 8 | 53* | 9 | 0 | -24
O=C(C[C@@H]1C=C[C@@H](NC(=O)c2ccncc2)[C@@H](CO)O1)NCCc1ccncc1 | . | 7 | . | . | . | .
Nc1ccc(C(=O)Nc2nc3ccccc3s2)cc1 | 2 | -13 | 62* | -172 | -3 | -43
Cc1ccc(S(=O)(=O)Nc2ccc3c(c2)CC(=O)N([C@@H](C)CO)C[C@H](C)[C@H](CN(C)S(=O)(=O)c2cn(C)cn2)O3)cc1 | . | -2 | . | . | . | .
